Myeloid diff MLP: induction of myeloid progenitor differentiation, primary screen, cell-based, flow cytometry, MLPCN library. hit rate 1% among 360,000. calls only at 10 µM. ER-HoxA9 myeloid progenitors, lysozyme-GFP differentiation;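 active = normalized GFP-positive differentiation at or above the plate's own cutoff, the solvent-only control mean plus 3 SD; inconclusive = no clear call, values can overlap the other calls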;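 note: cells exposed to compound for four days before flow analysis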
ABCB6 inh 2: ABCB6 transporter inhibitors, primary screen, K562-ABCB6 cells, flow cytometry, MLPCN library | K562-ABCB6 porphyrin accumulation, 1 h; stronger effect = lower value | ATP-binding cassette sub-family B member 6 (Homo sapiens), Q9NP58 | fluorescence ratio to DMSO, % at 10 µM | hit rate 0.19% among 360,000;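 active = fluorescence ratio to DMSO below 75%, the collection mean minus 3 SD; inconclusive = too few cells collected in the well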;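 note: signal is porphyrin accumulated inside mitochondria; 100% equals median channel fluorescence of DMSO control wells; lower ratio means ABCB6 inhibition with less porphyrin fluorescence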
Target sequence (Q9NP58 whole entry, looked up): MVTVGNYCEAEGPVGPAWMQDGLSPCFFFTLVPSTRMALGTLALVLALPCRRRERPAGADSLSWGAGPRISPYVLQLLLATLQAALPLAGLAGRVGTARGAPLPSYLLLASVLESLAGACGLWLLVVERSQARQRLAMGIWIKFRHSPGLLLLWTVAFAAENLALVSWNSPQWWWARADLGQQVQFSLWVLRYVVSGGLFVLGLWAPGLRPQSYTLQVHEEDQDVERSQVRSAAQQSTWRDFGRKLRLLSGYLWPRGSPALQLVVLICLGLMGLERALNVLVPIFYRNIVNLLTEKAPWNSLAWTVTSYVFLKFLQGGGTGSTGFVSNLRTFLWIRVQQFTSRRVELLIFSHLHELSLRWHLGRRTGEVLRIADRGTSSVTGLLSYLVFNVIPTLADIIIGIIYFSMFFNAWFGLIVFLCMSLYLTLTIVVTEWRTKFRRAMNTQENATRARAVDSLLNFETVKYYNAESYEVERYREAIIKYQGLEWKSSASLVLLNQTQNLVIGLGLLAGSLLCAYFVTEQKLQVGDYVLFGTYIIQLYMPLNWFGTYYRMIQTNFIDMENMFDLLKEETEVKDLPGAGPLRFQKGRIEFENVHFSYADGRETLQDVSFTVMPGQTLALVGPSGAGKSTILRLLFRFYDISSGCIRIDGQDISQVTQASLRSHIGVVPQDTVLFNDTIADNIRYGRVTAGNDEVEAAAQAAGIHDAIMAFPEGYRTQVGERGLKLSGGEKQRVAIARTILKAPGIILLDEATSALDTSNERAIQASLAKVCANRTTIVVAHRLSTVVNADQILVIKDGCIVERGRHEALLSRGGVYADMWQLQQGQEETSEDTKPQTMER
Granule exo inh: LAMP-1 surface exposure blockers, TALL-104 cells – cell-based, flow cytometry, MLPCN library, primary screen; TALL-104 LAMP-1 surface exposure; cells stimulated with thapsigargin and PMA; inhibition, % at 10 µM; hit rate 0.66% among 360,000; AID 651702, 2012;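 active = inhibition above about 55%, limit read from the data; inconclusive = no clear call, values can overlap the other calls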
Myeloid diff: inducers of myeloid progenitor differentiation, confirmation, cell-based, GFP/Mac1 flow cytometry, cherry pick 01; shares compounds with Myeloid diff MLP; AID 651706, 2012; hit rate 2% among 2,300; ER-HoxA9 myeloid progenitors, GFP/Mac1 double-positive flow; calls only;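 active = share of green or green-and-red cells above 9 and 9% in run 1 or 4 and 3% in run 2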
GFP autofluor: flagged as fluorescent in myeloid differentiation counter-screen | shares compounds with Myeloid diff MLP | ER-HoxA9 myeloid progenitors, no estrogen, GFP autofluorescence flow cytometry; vehicle wells 0%, positive control 100% | fluorescence response, % (concentration not given with the values) | hit rate 7.4% among 2,300 | AID 651707;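 active = over 5% cells positive for green fluorescent reporter, or over 2% positive for both it and APC stain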;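 note: range taken on the double positive population between DMSO and positive control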
Starred values were filed as active, the others as inactive; i = inactive; ? = inconclusive; nt = not tested or not shown; + = active, no number. Shown are actives, neighbours in structure and some others; about 1.8% of the full set was active somewhere.

SMILES	Myeloid diff MLP	ABCB6 inh 2	Granule exo inh	Myeloid diff	GFP autofluor
CCOCCn1c(CN(Cc2ccccc2)Cc2ccccc2)nc2c1c(=O)[nH]c(=O)n2C	+	102	4	i	0
Cc1cc(C=C2C(=O)c3ccccc3C2=O)c(C)n1-c1ccccc1	i	102	-4	nt	nt
COc1ccccc1-c1nc(=S)c(C(C)=O)c(C)[nH]1	i	100	-4	nt	nt
COC(=O)C1(O)CC(C(C)C)=NN1C(=O)c1ccccc1 (stereo unspecified)	i	87	-2	nt	nt
CC(=O)N1CCc2cc(S(=O)(=O)CCC(=O)N(C)c3cc(C)ccc3C)ccc21	i	96	0	nt	nt
COc1ccc(-c2cc(C(=O)N3CCN(S(=O)(=O)c4ccc(C)cc4)CC3)[nH]n2)cc1	i	102	-3	nt	nt
COc1ccc(CC(=O)Nc2ccc(S(=O)(=O)Nc3ncccn3)cc2)cc1	+	100	1	i	1
Cc1cc(C)nc(NC(=O)/C=C/c2ccccc2Cl)c1	i	102	-3	nt	nt
Cc1cccc(Cn2c(=O)n(-c3ccc(CC(=O)NCc4ccco4)cc3)c(=O)c3sccc32)c1	i	86	3	i	0
CC(C)(C)NCC(O)Cn1cc(C=O)c2ccccc21 (stereo unspecified)	i	101	-5	i	0
CC1(C)Cc2c(cnn2-c2ccc(F)cc2)C(NC(=O)CN2CCCC2=O)C1 (stereo unspecified)	i	98	-2	nt	nt
COc1cccc(CNC(=O)COC(=O)C2CC3CCCC(C2)C3=O)c1 (stereo unspecified)	i	102	7	nt	nt
O=[N+]([O-])c1ccc(/C=N/Nc2ccnc3cc(Cl)ccc23)o1	?	166	55	nt	nt
NS(=O)(=O)c1ccc(NC(=O)COC(=O)Cn2cnc3ccccc3c2=O)cc1	i	104	10	nt	nt
COc1cc(CNCCc2c[nH]c3ccccc23)ccc1OCc1ccc(F)cc1	i	102	35	i	0
CCOC(=O)C1=NN(C(=O)c2ccccc2)C(O)(c2ccc(C)cc2)C1 (stereo unspecified)	i	102	5	nt	nt
OCC1(Cc2ccccc2Cl)CCN(C/C=C/c2ccccc2)CC1	i	95	-3	nt	nt
COc1ccc(Cl)cc1NC(=S)N(Cc1ccccc1C)CC1CCC(C(=O)O)CC1 (stereo unspecified)	i	105	1	i	1
Cc1nc(NC(=O)C(C)(C)C)sc1C(=O)Cn1cc(-c2ccc(C(C)(C)C)cc2)nn1	i	128	0	nt	nt
O=C(O)CCc1ccc(S(=O)(=O)Nc2cc(C(F)(F)F)ccc2N2CCCC2)cc1	i	88	1	nt	nt
CCCCCc1ccc(C(=O)CCC(=O)OCC(=O)N(CC)c2c(N)n(Cc3ccccc3)c(=O)[nH]c2=O)cc1	i	98	10	nt	nt
CCC(C)[C@H](NC(=O)NCc1cccnc1)C(=O)OC (stereo partly specified)	i	100	7	nt	nt
COc1cccc(-c2csc(/C(C#N)=C/Nc3cc4oc5ccccc5c4cc3OC)n2)c1	i	122	1	nt	nt
CCC(CC)C(=O)Nc1nnc(S(=O)(=O)N2c3ccccc3CC2C)s1 (stereo unspecified)	i	96	-2	nt	nt
CN1CCN(S(=O)(=O)c2ccc(NC(=S)NC(=O)c3ccccc3)cc2)CC1	+	103	-1	i	0
SMILES	Myeloid diff MLP	ABCB6 inh 2	Granule exo inh	Myeloid diff	GFP autofluor
COc1ccc(C(=O)OCn2nnc3ccccc3c2=O)cc1	i	99	-2	nt	nt
Cc1cc(C)cc(NC(=O)CCN2CCCC2)c1	+	94	-3	i	0
O=C1C(Cc2ccccc2)S/C(=N/N=C/c2ccco2)N1c1ccccc1 (stereo unspecified)	i	108	-1	nt	nt
CCOc1cc(S(=O)(=O)n2cc(-c3ccc(F)cc3)c(N)n2)cc(OCC)c1OCC	i	111	31	nt	nt
CN(CC(=O)Nc1ccccc1Cl)C(=O)Cn1cc(C(F)(F)F)ccc1=O	i	96	5	nt	nt
Fc1ccccc1N1CCN(C2CCCN(Cc3cccc(C(F)(F)F)c3)C2)CC1 (stereo unspecified)	i	96	1	nt	nt
C1CCCCCC(NCCN2CCNCC2)CCCCC1	+	95	16	i	0
C=CCNC(=O)c1ccccc1NC(=O)c1ccccc1	i	100	7	i	1
CCOC(=O)N1CCN(C(=O)C(=O)Nc2sc3c(c2C(=O)O)CC(C)(C)OC3)CC1	i	98	-1	nt	nt
O=C(NC1CCCCC1)C(c1ccco1)N(Cc1ccco1)C(=O)c1ccco1 (stereo unspecified)	i	98	4	i	0
CC(C)(Oc1ccc(Cl)cc1)C(=O)NC1CC1	i	88	10	nt	nt
COc1cccc(C(=O)NC(=S)Nc2ccc3c4c(cccc24)CC3)c1	+	158	0	i	1
CC1=C(C(=O)N(C(C)C)C(C)C)CC(CC(=O)NCc2cccs2)C(=O)N1Cc1ccccc1 (stereo unspecified)	i	100	0	nt	nt
CC(C)CNC(=O)c1cccc(NC(=O)COc2cccc([N+](=O)[O-])c2)c1	i	83	0	nt	nt
COC(=O)c1ccc(NC(=O)C2CCN(C(=O)c3cc(OC)c(OC)c(OC)c3)CC2)cc1	i	101	7	nt	nt
COc1ccc(-c2nc(CN3CCC(C(=O)N4CCc5ccccc54)CC3)c(C)o2)cc1OC	i	97	4	i	1
O=C(c1cc(COc2cccc(C(F)(F)F)c2)on1)N1CCC(Oc2cccnc2)CC1	i	102	3	nt	nt
COc1cc(CC2COC(c3ccc(O)c(OC)c3)C2COC(C)=O)ccc1O (stereo unspecified)	i	101	-2	nt	nt
CCOC(=O)c1oc2ccc(CNC3CCCCC3)c(Cl)c2c1C	+	97	0	i	0
O=C(Nc1cccc(S(=O)(=O)N2CCCCCC2)c1)C1CCC1	i	98	3	i	0
Cc1ccc(NC(=O)c2ncn(CCCNCC3CCCO3)n2)cc1C (stereo unspecified)	i	97	-5	nt	nt
O=C(Nc1cc(S(=O)(=O)N2CCOCC2)ccc1N1CCOCC1)c1ccc([N+](=O)[O-])s1	i	103	-1	nt	nt
Cc1cccc(Cn2ncc(Cl)c(Cl)c2=O)c1	i	99	-3	i	0
CCCNC(=O)c1ccc2c(c1)nc(C)n2-c1cccc(Cl)c1	i	99	8	nt	nt
CC1=C(C(=O)Nc2cccc(C)c2C)C(c2cccs2)NC(=S)N1 (stereo unspecified)	i	93	0	nt	nt

Screening results: PubChem BioAssay, NMMLSC
